The text below walks through data of ChEMBL document CHEMBL1157539, “Thousands of chemical starting points for antimalarial lead identification” (Nature, 2010).

One may read the Inhibition as the percentage by which the read-out fell short of the control.

Format in all cases: functional
Assay [1] relates to Plasmodium falciparum. The experiment in a line: GSK_TCMDC: Inhibition of Plasmodium falciparum 3D7 in whole red blood cells, using parasite LDH activity as an index of growth. Test compounds present at 2uM.
Assay [2] concerns Plasmodium falciparum. Nature of the assay: GSK_TCMDC: Inhibition of Plasmodium falciparum Dd2 in whole red blood cells, using parasite LDH activity as an index of growth. Test compounds present at 2uM.
A further assay deals with HepG2. The experiment in a line: GSK_TCMDC: Percent inhibition of human HepG2 cell line. Test compounds present at 10uM.

The structures appear in SMILES notation.

For `O=C(O)C(F)(F)F.O=[N+]([O-])c1cccc(CNC2CCN(Cc3ccc(C(F)(F)F)cc3)CC2)c1`, the figures for the Inhibition with Plasmodium falciparum [1], with Plasmodium falciparum [2] and in the assay on HepG2 were 99%, 28% and 0%, respectively.
Consider `COc1cc2nc(NCCn3cccn3)nc(NCCc3ccccc3)c2cc1OC`, for which the Inhibition in the assay on Plasmodium falciparum [1] is given as 100%; in the assay on Plasmodium falciparum [2], 100%; in the assay with HepG2, 12%.
With `CN1CC[C@@H](Oc2cc(NC(=O)Nc3ccc(Cl)c(C(F)(F)F)c3)ccc2Cl)C1`, the Inhibition in the assay with Plasmodium falciparum [1] is 100%; in the assay on Plasmodium falciparum [2], 68%; with HepG2, 17%.
The matching figures for `O=C(c1cccs1)N1CCN(c2ccc([N+](=O)[O-])c(NC3CC3)c2)CC1`: 100%, 95% and 0%.
Take `CCNc1cc(C(=O)N[C@@H](Cc2ccccc2)[C@H](O)CNCCC(C)c2ccccc2)cc(N2CCCC2=O)c1.O=C(O)C(F)(F)F` (some centres not stated): the results for the Inhibition in the assay on Plasmodium falciparum [1], in the assay with Plasmodium falciparum [2] and in the assay with HepG2 were 99%, 95% and 0%, respectively.
Consider `Cc1cccc(NC(=O)NCc2ccccc2)n1`, for which the results for the Inhibition in the assay with Plasmodium falciparum [1], with Plasmodium falciparum [2] and in the assay on HepG2 were 97%, 2% and 14%, respectively.
The matching figures for `O=C(NCCCCCN1CCC(c2c[nH]c3ccccc23)CC1)c1ccc(-c2cccnc2)cc1`: 89%, 10% and 29%.
The corresponding values for `O=C(NCc1ccccc1)c1ncn(CCCN2CCC(N3CCCC3)CC2)c1-c1ccc(Cl)c(Cl)c1.O=CO` are 89%, 36% and 8%.
The corresponding values for `COc1cc(C(=O)Nc2cccc(-c3cn4cccc(C)c4n3)c2)cc(OC)c1OC` are 99%, 77% and 0%.
For `O=C(c1cc(-c2cccs2)n[nH]1)N1CCN(S(=O)(=O)c2ccc(Cl)s2)CC1`, the Inhibition in the assay on Plasmodium falciparum [1] is on record as 84%; with Plasmodium falciparum [2] it was 80%; with HepG2 it was 20%.
`COc1cc(Cc2cnc(N)nc2N)cc(OCC(C)(C)C(=O)O)c1OC`: the Inhibition is recorded as 89% in the assay on Plasmodium falciparum [1], 0% in the assay on Plasmodium falciparum [2] and 0% with HepG2.
For `CCc1c[nH]c2c(N3CCCS3(=O)=O)cc(C(=O)N[C@@H](Cc3ccccc3)[C@H](O)CNC(C)(C)CCCC(C)C)cc12`, the Inhibition stood at 96% with Plasmodium falciparum [1], 98% in the assay with Plasmodium falciparum [2] and 13% with HepG2.
For the molecule `CCN(CC)c1ccccc1CNC(=O)c1cc(Cl)c(N)cc1OC`, the figures for the Inhibition with Plasmodium falciparum [1], with Plasmodium falciparum [2] and with HepG2 were 97%, 94% and 6%, respectively.
In the case of `CCn1c(C)cc(C=C2SC(=Nc3ccccc3)NC2=O)c1C`, the Inhibition was 90% in the assay on Plasmodium falciparum [1], 87% with Plasmodium falciparum [2] and 27% with HepG2.
The corresponding values for `O=C(Nc1ccc(C(F)(F)F)cc1)NC1CCN(CCCCCNC(=O)C2CC2c2ccc(Cl)c(Cl)c2)CC1` (configuration not stated) are 100%, 45% and 41%.
Regarding `NC(=O)C1CCN(Cc2cccc(-c3cccc(-c4nc5cc(C(F)(F)F)ccc5[nH]4)c3)c2)CC1.O=C(O)C(F)(F)F`, the Inhibition was found to be 100% with Plasmodium falciparum [1], 100% in the assay with Plasmodium falciparum [2] and 16% with HepG2.
For the molecule `CCOc1ccc2c(=NN=Cc3c4ccccc4cc4ccccc34)cc(C)[nH]c2c1`, the values for the Inhibition with Plasmodium falciparum [1], in the assay on Plasmodium falciparum [2] and with HepG2 were 90%, 94% and 0%, respectively.
The corresponding values for `CC(Cc1ccc(NC(=O)COc2ccc(CC(C)NCCc3cccc(Cl)c3)cc2)cc1)NCCc1cccc(Cl)c1` (configuration not stated) are 100%, 98% and 100%.
The corresponding values for `O=C(/C=C/c1ccc(Cl)c(Cl)c1)NCCCCCN1CC[C@H](NC(=O)c2ccc3c(c2)OCO3)C1` are 94%, 3% and 32%.
In the case of `CCNc1cc(C(=O)N[C@@H](Cc2ccoc2)[C@H](O)CNC(C)CCCC(C)C)cc(N2CCCCS2(=O)=O)c1.Cl` (some centres not stated), the results for the Inhibition with Plasmodium falciparum [1], in the assay with Plasmodium falciparum [2] and in the assay with HepG2 were 99%, 68% and 0%, respectively.
The matching figures for `COc1cc2nc(N(C)Cc3cccc(I)c3)nc(N)c2cc1OC`: 100%, 88% and 7%.
The corresponding values for `Cc1nc2ccc(F)cc2n1C1CCN(C(=O)Cc2ccc(F)c(F)c2)CC1` are 100%, 99% and 2%.
With `Cc1cc(N2C(N)=NC(N)=NC2(C)C)ccc1Cl.Cl`, the Inhibition in the assay on Plasmodium falciparum [1] is 95%; in the assay on Plasmodium falciparum [2], 0%; in the assay on HepG2, 66%.
The corresponding values for `Cl.O=C(Nc1ccc(Cl)c(Cl)c1)N1CCc2cc3nccc(N4CCN5CCC[C@H]5C4)c3cc21` are 100%, 75% and 2%.
On to `CC1CCCN(C(=O)c2cc(-c3ccccn3)nc3c(Cl)cccc23)C1` (configuration not stated), for which the Inhibition is reported as 86% in the assay with Plasmodium falciparum [1], 9% in the assay on Plasmodium falciparum [2] and 2% in the assay with HepG2.
The corresponding values for `CC(Nc1nc(Nc2ccc(F)cc2)nc(SCC(N)=O)n1)c1ccccc1` (configuration not stated) are 90%, 87% and 14%.
The matching figures for `CN(C)CCOC(=O)C1(O)CCC2CC1C2(C)C.Cl` (configuration not stated): 95%, 0% and 10%.
On to `CCC(C)Oc1ccc2nc(N)nc(N)c2c1Cl` (configuration not stated), for which the Inhibition in the assay on Plasmodium falciparum [1] amounted to 96%; in the assay with Plasmodium falciparum [2], 0%; with HepG2, 57%.
The corresponding values for `COc1ccc(O)c(C(=O)c2cc(C(=O)NCCc3ccccc3)c(=O)n(CCc3ccccc3)c2)c1` are 97%, 18% and 11%.
The corresponding values for `O=C(N[C@@H](Cc1ccccc1)C(=O)NC1CCCCC1)c1ccc(O)c(-c2cccc(C(F)(F)F)c2)c1` are 96%, 36% and 11%.
On to `O=C(O)C(F)(F)F.OCC1CCN(Cc2ccc(-c3cccc(-c4nc5cc(C(F)(F)F)ccc5[nH]4)c3)cc2)CC1`, for which the Inhibition in the assay on Plasmodium falciparum [1] is recorded as 99%; in the assay with Plasmodium falciparum [2], 73%; in the assay on HepG2, 19%.
For the molecule `CC(=O)c1ccc2nc[nH]c(=O)c2c1`, the Inhibition with Plasmodium falciparum [1] was 96%; in the assay on Plasmodium falciparum [2], 99%; with HepG2 it was 79%.
For `CN(C)c1ccc(CN2CCC(CNC(=O)c3cc(-c4ccccc4F)cs3)C2)cc1.O=C(O)C(F)(F)F` (configuration not stated), the Inhibition with Plasmodium falciparum [1] came out at 100%; in the assay with Plasmodium falciparum [2] it was 33%; with HepG2 it was 35%.
The corresponding values for `O=C(Nc1ccc(C(F)(F)F)cc1)Nc1ccccc1N1CCNCC1.O=C(O)C(F)(F)F` are 94%, 69% and 39%.
The matching figures for `CNCCNCc1ccc(-c2ccc(-c3nc4cc(C(F)(F)F)ccc4[nH]3)s2)cc1.O=C(O)C(F)(F)F`: 99%, 100% and 30%.
In the case of `COc1ccc(CNc2nc(NCc3ccccc3)c3cc(OC)c(OC)cc3n2)cc1OC`, the Inhibition in the assay with Plasmodium falciparum [1] was 100%; with Plasmodium falciparum [2], 99%; in the assay with HepG2 it was 24%.
The corresponding values for `O=C(O)C(F)(F)F.OCCN1CCN(Cc2cccc(-c3ccc(-c4nc5cc(C(F)(F)F)ccc5[nH]4)s3)c2)CC1` are 100%, 98% and 42%.
The corresponding values for `CN1CCN(CCCNCc2cccc(-c3ccc(CNCCc4ccccc4)cc3)c2)CC1.O=C(O)C(F)(F)F` are 100%, 20% and 36%.
As for `CC1CN(Cc2ccc(-c3ccc(-c4nc5ccccc5[nH]4)cc3)cc2)CC(C)O1.O=C(O)C(F)(F)F` (configuration not stated), the Inhibition is given as 98% in the assay with Plasmodium falciparum [1], 96% in the assay on Plasmodium falciparum [2] and 48% with HepG2.
Turning to `COc1ccc2nccc([C@@H](O)CN3CCC(NCc4ccc5cccc(O)c5n4)CC3)c2c1.O=C(O)C(=O)O`, the figures for the Inhibition with Plasmodium falciparum [1], with Plasmodium falciparum [2] and in the assay with HepG2 were 93%, 40% and 10%, respectively.
On to `Cc1cc(N/N=C/c2ccc([N+](=O)[O-])cc2)c2ccc(F)cc2n1`, for which the Inhibition in the assay on Plasmodium falciparum [1] is recorded as 100%; in the assay on Plasmodium falciparum [2] it was 22%; in the assay on HepG2 it was 0%.
As to `COc1cccc(C(=O)Nc2ccc(Nc3nc(C)cc(N(C)C)n3)cc2)c1`, the Inhibition in the assay with Plasmodium falciparum [1] is 92%; in the assay with Plasmodium falciparum [2], 33%; in the assay on HepG2, 1%.
The corresponding values for `CCNc1cc(C)nc(Nc2ccc(NS(=O)(=O)c3cc(OC)ccc3OC)cc2)n1` are 100%, 36% and 56%.
The matching figures for `Cc1[nH]c(C)c(-c2ccc(OCc3cc(C(F)(F)F)cc(C(F)(F)F)c3)nc2)c(=O)c1Cl`: 98%, 96% and 19%.
For the molecule `CN(C)CCNCc1cccc(-c2ccc3c(Nc4ccc(Oc5ccccn5)cc4)ccnc3c2)c1`, the Inhibition in the assay on Plasmodium falciparum [1] is 99%; in the assay with Plasmodium falciparum [2], 100%; in the assay on HepG2 it was 27%.
Turning to `C=CCOc1ccc(-c2c(C)[nH]c(C)c(Br)c2=O)cc1`, the results for the Inhibition in the assay with Plasmodium falciparum [1], with Plasmodium falciparum [2] and with HepG2 were 98%, 96% and 5%, respectively.
The matching figures for `Cc1cccc2nc(-c3ccc(-c4cccc(NC(=O)Nc5ccc(Cl)c(Cl)c5)c4)s3)[nH]c12`: 100%, 36% and 46%.
The corresponding values for `Cc1cc(NCc2ccccc2)nc(NCc2ccccc2)n1` are 91%, 18% and 21%.
The matching figures for `COc1cc(OC)c(NC(=O)COc2ccc(C)cc2)cc1Cl`: 86%, 90% and 0%.
For `CC(=O)Nc1ncc(C(=O)Nc2ccc(-c3cccc(-c4nc5cc(C(F)(F)F)ccc5[nH]4)c3)cc2)s1`, the Inhibition was found to be 100% with Plasmodium falciparum [1], 92% with Plasmodium falciparum [2] and 79% in the assay on HepG2.
The corresponding values for `Cc1c(C)n(C2CCCC2)c2ncnc(OC3CCN(CC(=O)NCC4CC4)CC3)c12` are 89%, 89% and 20%.
With `O=C(NCc1cccc(CN2CCOCC2)c1)c1cc(Br)cc(N2CCN(c3ccncc3)CC2)c1.O=C(O)C(F)(F)F`, the results for the Inhibition in the assay with Plasmodium falciparum [1], in the assay on Plasmodium falciparum [2] and with HepG2 were 99%, 29% and 25%, respectively.
For the molecule `CCN(CC)CCCC(C)Nc1ccnc2[nH]c3ccccc3c12` (configuration not stated), the Inhibition with Plasmodium falciparum [1] was found to be 82%; in the assay with Plasmodium falciparum [2] it was 38%; with HepG2, 0%.
The corresponding values for `CN1CCC(Oc2ccc(CN3CC[C@H](NC(=O)c4ccc(Cl)c(F)c4)C3)c3ccccc23)C1.O=C(O)C(F)(F)F` (some centres not stated) are 100%, 65% and 51%.
As to `CN(c1ccc2c(c1)nc(NCc1ccccc1)n2C)c1ccnc(Nc2ccc(CS(C)(=O)=O)cc2)n1.Cl`, the Inhibition in the assay on Plasmodium falciparum [1] was found to be 94%; with Plasmodium falciparum [2], 69%; in the assay with HepG2, 61%.
As for `COc1cccc(C(=O)Nc2ccc(Nc3nc(C)cc(N4CCCCC4)n3)cc2)c1OC`, the Inhibition turned out to be 92% in the assay with Plasmodium falciparum [1], 27% in the assay with Plasmodium falciparum [2] and 47% in the assay on HepG2.
The corresponding values for `CC(C)(C)c1ccc(S(=O)(=O)Nc2ccccc2Cn2nc(N3CCNCC3)ccc2=O)cc1.O=C(O)C(F)(F)F` are 98%, 97% and 0%.
The matching figures for `CCOc1cc(C(=O)NCC2CCN(CC3CCCCC3)CC2)ccc1-c1nc2cc(Cl)ccc2[nH]1`: 98%, 59% and 14%.
The matching figures for `Cc1ccc(OCC2CCN(c3ncc(C(=O)NCCCN4CCCC4=O)cc3Cl)CC2)cc1`: 94%, 71% and 7%.
